D2 PAM-1: positively modulates the human D2 dopamine receptor allosterically | 0.34% of 340,000 active | HEK293 T-REx D2, calcium flux, EC20 dopamine potentiation | potentiation, % at 10 µM | P14416;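 active = potentiation over 3 SD above the plate norm, cut at about 30% in these data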; note: 0% is about no effect
Target sequence (P14416 whole entry, looked up): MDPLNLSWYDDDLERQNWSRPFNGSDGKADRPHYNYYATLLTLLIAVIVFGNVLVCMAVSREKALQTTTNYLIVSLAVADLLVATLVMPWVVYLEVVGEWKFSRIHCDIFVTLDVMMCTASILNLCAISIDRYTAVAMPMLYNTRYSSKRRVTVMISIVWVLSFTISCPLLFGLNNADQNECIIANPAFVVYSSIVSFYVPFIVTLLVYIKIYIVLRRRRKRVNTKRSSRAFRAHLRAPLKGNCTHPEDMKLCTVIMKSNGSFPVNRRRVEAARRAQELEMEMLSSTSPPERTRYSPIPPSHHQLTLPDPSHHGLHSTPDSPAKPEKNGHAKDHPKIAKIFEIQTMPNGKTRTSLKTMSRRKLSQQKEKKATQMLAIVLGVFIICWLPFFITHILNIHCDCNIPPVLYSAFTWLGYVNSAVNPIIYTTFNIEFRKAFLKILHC
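Tetracycline-induced Hek293 Trex D2 cells, force-coupled to calcium, loaded with no-wash calcium dye. Compound added with 180 s kinetic read for agonism, then EC20 dopamine and a further 180 s read for potentiation.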
D2 ag-1: activates the human D2 dopamine receptor; HEK293 T-REx D2 cells, calcium flux agonist mode; 0.53% of 340,000 active; activation, % at 2 µM; P14416;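 active = activation over 3 SD above normal in the single-dose calcium agonist read, cut at about 30% in these data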; note: 0% is about no effect
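In this primary screen, compounds producing a positive calcium signal within 180 s of addition to tetracycline-induced, force-coupled HEK293 Trex D2 cells are flagged; cells are dye-loaded with a no-wash calcium kit beforehand.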
D2 PAM-2: positive allosteric modulators of human D2 dopamine receptor | AID 624464 | 0.23% of 360,000 active | potentiation, % (concentration not given with the values) | DiscoveRx D2 beta-arrestin cells, luminescence, 90 min; 100% = 57 uM dopamine signal; in the data active = potentiation above about 50%; inconclusive = mostly about 30% to 49%
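D2 cells co-treated with compound plus 50 nM dopamine (EC20) for 90 min at 37 deg C to detect potentiation. Beta-arrestin recruitment was read as enzyme-fragment luminescence after 1 h at ambient temperature. Full response was set by 57 uM dopamine.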
D2 ag-2: human D2 receptor agonism in beta-arrestin assay; P14416; 0.084% of 360,000 active; activation, % (concentration not given with the values); DiscoveRx PathHunter D2 beta-arrestin, luminescence, 90 min; 100% = 57 uM dopamine signal; AID 624465; in the data active = activation above about 40%; inconclusive = between about 15% and that limit
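Agonist mode: compounds alone added to overnight-plated D2 PathHunter cells for 90 min at 37 C, with 57 uM final dopamine (EC100) defining full response. Beta-arrestin recruitment detected by chemiluminescent reagent, read after 1 h at ambient temperature.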
D2 antag: D2 dopamine receptor (human) antagonism; inhibition, % at 10 µM; P14416; HEK293 TREx D2 cells, calcium flux, dopamine EC80; 2% of 340,000 active; in the data active = inhibition above about 30%; inactive = below that, where a call was filed; note: 0% is about no effect
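Read-out: kinetic calcium fluorescence (1 cycle/s) in inducible HEK293 T-REx D2 cells after an EC80 dopamine addition that followed 180 s compound preincubation. Loss of the dopamine response indicates antagonism.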
An asterisk follows results filed as active; ? = inconclusive; / = not tested or not shown. An excerpt weighted towards active compounds, which were near 2.4% of everything screened.

SMILES	D2 PAM-1	D2 ag-1	D2 PAM-2	D2 ag-2	D2 antag
COc1cc(OC)cc(C(=O)Nc2ccc(S(=O)(=O)Nc3nc(C)cc(C)n3)cc2)c1	1.2	-1.4	-3.5	4.8	33.5*
O=C(OCCC12CC3CC(CC(C3)C1)C2)c1ccc(NCc2cc(O)ccc2O)cc1	/	/	63.9*	?	/
COc1ccc(C(=O)CCN2CCN(c3ccc(OC)cc3)CC2)cc1	-14.6	1.3	-17.4	-0.4	31.1*
CS(=O)(=O)N1CCCC(C(=O)NCCCN2CCC(Cc3ccccc3)CC2)C1 (configuration not stated)	-30.1	0.7	-24.3	-1.3	46.3*
Cc1ccc(CCNC(=O)c2cc3c(-c4ccccc4F)nn(C)c3s2)cc1	-14.2	0.4	/	/	/
COc1ccc(OC)c(-c2cc(C(=O)NCc3cccs3)no2)c1	-23.5	0.3	-15.4	-2.2	24.3
COc1ccc(-n2nnnc2SCC(=O)c2ccc3c(c2)OCCO3)cc1	34.4*	0.0	-3.7	-4.2	-3.8
COC(=O)COc1ccc(NC(=O)Cn2nc(-c3ccccc3)c3ccccc3c2=O)cc1	7.5	0.0	-4.7	4.1	-3.1
CC(C)c1ccccc1NC(=S)NC1CCN(Cc2ccccc2)CC1	-27.0	0.7	-13.7	-5.1	95.7*
Cc1cc(NC(=O)c2c(F)cccc2Cl)no1	31.3*	-0.9	5.2	2.4	-16.6
Cc1ccnc2nc(NC(=O)c3ccccc3Cl)nn12	15.1	1.3	/	/	/
O=C(c1cccs1)c1c[nH]cc1-c1ccccc1	/	/	-11.5	-2.1	/
O=C(c1ccc(Cl)cc1)N1CCN(c2cccc3[nH]ccc23)CC1	1.8	5.9	-5.8	-4.2	8.6
Cc1cc(C(F)F)n2nc(C(=O)Nc3c(C)cccc3C)nc2n1	-8.5	0.2	/	/	/
Cc1cc(=O)oc2cc(OCC(=O)N3CCCC3)ccc12	/	/	-5.2	-3.3	/
Cc1ccc(C)c(NC(=O)c2cnn(-c3cccc(F)c3)c2C2CCN(C(=O)OC(C)(C)C)CC2)c1	4.2	/	/	/	/
COc1cccc(-c2nn(C)c3sc(C(=O)NCCCN(C)Cc4ccccc4)cc23)c1	-22.9	-2.3	-35.6	6.7	33.2*
O=C(CN1CCCC1)NC(c1ccccc1)c1ccccc1	-6.1	1.7	-13.0	-2.1	-6.2
Cc1ccc(/C(N)=N/OC(=O)c2cccs2)cc1	0.4	-0.5	76.6*	?	-31.9
c1ccc(-c2csc3nnc(SCc4ccc5c(c4)OCCO5)n23)cc1	42.8*	1.4	-7.2	-2.9	10.0
Cc1onc(C(=O)Nc2cccnc2Cl)c1[N+](=O)[O-]	1.7	-0.2	2.3	3.7	5.9
CCc1cc(=O)oc2cc(OCC(=O)NCCCn3ccnc3)ccc12	2.6	0.0	-9.6	6.2	37.4*
COc1ccc(OC)c(/C=C2/Sc3ccccc3C2=O)c1	-3.0	33.9*	15.5	0.3	7.1
CCc1ccc(OCc2n[nH]c(=S)n2C(C)CCCC(C)C)cc1 (configuration not stated)	3.4	1.5	0.1	13.5	47.5*
CCOC(=O)C1=NN(C(=O)c2ccc(C)cc2)C(O)(c2ccc(Cl)cc2)C1 (configuration not stated)	-3.3	30.5*	-14.1	-4.4	22.0
SMILES	D2 PAM-1	D2 ag-1	D2 PAM-2	D2 ag-2	D2 antag
Cc1cc(CNC(=O)c2cccc(OC3CCN(S(=O)(=O)N(C)C)CC3)c2)on1	-10.1	1.3	11.0	-3.6	-12.6
CCc1ccc(-n2nnc(-c3nc(-c4cccs4)no3)c2N)cc1	2.4	0.7	/	/	/
COc1ccc(/C=N/NC(=O)COc2cccc3ccccc23)c(C(=O)O)c1OC	40.4*	0.2	1.9	-0.3	-20.6
Cn1c(SCC(=O)NCc2ccc(F)cc2)ncc(C(=O)Nc2ccccc2)c1=O	9.0	-0.2	-33.1	-4.5	32.1*
O=C1CC(=O)Nc2cc(S(=O)(=O)Nc3ccc(Cl)c(C(F)(F)F)c3)ccc2N1	3.3	0.1	6.4	5.0	9.7
N/C(=N\OC(=O)c1cccc([N+](=O)[O-])c1)c1ccccn1	-1.1	0.2	22.2	?	8.3
Cc1ccc(CN2C3CCCC2CC(NC(=O)c2ccc(F)cc2)C3)cc1 (configuration not stated)	-20.7	-0.2	-17.6	-1.6	92.1*
CN1CCN(S(=O)(=O)c2ccc(C(=O)Nc3ccccc3)cc2)CC1	11.2	-1.1	-8.7	-0.7	11.0
Cc1oc2cc(O)ccc2c(=O)c1Oc1ccccc1Br	-6.0	-1.5	2.0	-3.4	36.6*

Compound activity (PubChem)
